We go through 43 compounds from PubChem BioAssay AID504327 (National Center for Advancing Translational Sciences (NCATS), 2011).

Out of some 390,000 compounds screened, about 820 (0.21%) were called active. Another 3% or so got no clear call; they are omitted. Calls come from the whole dose curve; as a rule, active = well fitted inhibition curve with a large enough effect; inconclusive = small, poorly fitted or top-dose-only effect, or another doubt; inactive = no such curve, though single readings can be large or run the other way. This excerpt belongs to a sample that is enriched for actives. Non-standard residues stand in square brackets, D forms with d. Residues, ends and D or L forms follow the SMILES beside them. Groups on a side chain read outwards from the residue. *: point of attachment. X1 = CCC(C)C(N)C1=NC(C(=O)*)CS1; Orn = NCCC[CH](N)C(=O)O
% is set by controls: 0 for no effect and ±100 for the full control effect; potency is the fitted concentration of half-maximal effect.

Histone acetyltransferase KAT2A (Homo sapiens), sequence (Q92830 whole entry, looked up): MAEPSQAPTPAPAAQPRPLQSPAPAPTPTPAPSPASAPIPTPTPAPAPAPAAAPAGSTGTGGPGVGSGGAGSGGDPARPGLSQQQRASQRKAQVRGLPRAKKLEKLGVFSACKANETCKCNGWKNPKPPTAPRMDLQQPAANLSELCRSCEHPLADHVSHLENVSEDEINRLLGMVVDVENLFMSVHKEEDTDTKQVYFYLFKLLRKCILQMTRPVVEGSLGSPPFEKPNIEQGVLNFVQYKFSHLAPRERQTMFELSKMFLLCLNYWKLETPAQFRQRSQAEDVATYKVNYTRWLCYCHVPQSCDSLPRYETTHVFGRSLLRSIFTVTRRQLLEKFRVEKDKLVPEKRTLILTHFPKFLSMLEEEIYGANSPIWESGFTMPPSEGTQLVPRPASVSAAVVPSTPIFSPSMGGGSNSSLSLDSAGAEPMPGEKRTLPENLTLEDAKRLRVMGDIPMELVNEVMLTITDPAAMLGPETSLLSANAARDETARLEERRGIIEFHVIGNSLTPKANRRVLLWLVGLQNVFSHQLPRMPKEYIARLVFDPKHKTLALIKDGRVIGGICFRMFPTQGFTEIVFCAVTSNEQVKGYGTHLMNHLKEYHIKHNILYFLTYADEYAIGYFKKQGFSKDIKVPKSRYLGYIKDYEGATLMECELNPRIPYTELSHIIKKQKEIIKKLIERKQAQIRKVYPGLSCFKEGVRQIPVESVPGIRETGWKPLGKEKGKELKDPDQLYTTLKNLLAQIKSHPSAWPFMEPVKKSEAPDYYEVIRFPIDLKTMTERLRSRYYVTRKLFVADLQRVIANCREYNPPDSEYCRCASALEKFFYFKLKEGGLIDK

The target of this assay is Histone acetyltransferase KAT2A (Homo sapiens) (UniProt Q92830). The experiment in a line: qHTS Assay for Inhibitors of GCN5L2. As to conditions: GCN5L2 HAT assay, ThioGlo1 CoA-SH fluorescence; series mostly up to 58.9 µM; activity change, negative = inhibition: at the top concentration. The text has this:
Histone acetyltransferase (HAT) enzymes transfer a […] group from acetyl-coenzyme A to the epsilon-amino group of conserved lysine residues of N-terminal histone tails. Acetylation results in charge neutralization of this positively charged amino acid, decreasing interactions with the […] backbone and making the DNA more accessible for transcription. HATs have been recognized as an emerging drug target for treatment of cancer, diabetes, asthma, chronic obstructive pulmonary disease, cardiac disease, and viral infection. Protein identified with HAT activity include the […] like 2 (GCN5L2, a.ka. Histone acetyltransferase KAT2A) which acetylates histone H3 at Lys9, 14, 18, 13, and to lesser extent histones H4 and H2B. This activates transcription of the gene by modulating chromatin structure and installing the acetyllysine recognition mark for bromodomain-containing coactivator proteins.
A quantitative high throughput screen was developed to identify small molecule inhibitors. The assay is based on the principle that it measures formation of reduced CoA with the pro-fluorescent maleimide derivative ThioGlo1 that becomes fluorescent upon reaction with the free thiol of CoA.
A large number of artifacts are expected in this primary screen, compounded by the assay format (fluorescent artifacts) and by the high top concentration tested for each substance. This BioAssay data deposition should be used with caution, and counterscreen and secondary assay validation is essential since very few actives from the primary screen are expected to be true inhibitors of GCN5L2.
[2] Yasgar, et al. Compound Management for Quantitative High-Throughput Screening. JALA. 2008 Apr;13(2):79-89.
[3] Inglese, et al. Quantitative high-throughput screening: a titration-based approach that efficiently identifies biological activities in large chemical libraries. Proc Natl Acad Sci. 1;103(31):11473-8. 2006. PMID: 16864780
NIH Molecular Libraries Probe Production Network [MLPCN]
NIH Chemical Genomics Center [NCGC]
Structural Genomics Consortium (SGC)
To each well of a 1,536w plate, 3ul of GCN5L2 (final concentration 20nM, in 50mM HEPES, 0.1mM EDTA (pH 7.5), 0.01% Tween-20 buffer) are added using a Kalypsys dispenser. Only buffer is added to some wells as a control. A Kalypsys pin-tool transferred 23nl of library compound solution in DMSO to each well, as well as the control inhibit garcinol. . Following a 15 min incubation of enzyme with compounds at room temperature, 1ul mixture of ThioGlo1 (50uM final), H3(1-25) peptide (75uM final), and Acetyl-CoA (70uM final) is added. Plates are read immediately on the ViewLux (PerkinElmer) (Ex340nm/Em540nm) for a 0 min read, incubated for 20 min at room temperature, and read again on the ViewLux with the same settings. The initial read was carried out to identify compounds that are potentially fluorescent.
With `N#Cc1ccc(CN2CCCC3(CCN(C(=O)c4ccco4)CC3)C2)cc1`, the “activity change, negative = inhibition” value was 5.96% (inactive).

On to `CCC(C)C(N)C1=NC(C(=O)NC(CC(C)C)C(=O)NC(CCC(=O)O)C(=O)NC(C(=O)NCCCCC2NC(=O)C(CC(N)=O)NC(=O)C(CC(=O)O)NC(=O)C(Cc3cnc[nH]3)NC(=O)C(Cc3ccccc3)NC(=O)C(C(C)CC)NC(=O)C(CCCN)NC2=O)C(C)CC)CS1` (stereo not drawn) (cyclo(DNK([Ile-Glu-Leu-X1])[Orn]IFH); configuration not given here), for which the “activity change, negative = inhibition” value was 12.2% (inactive). Same read-out and setting: the result for `O=C(O)C(O)[C@@](O)(Cc1ccc(O)cc1)C(=O)O` (stereo partly drawn) reads 1.54% (inactive); that for `Cc1csc(-c2nc3ccccc3n2C)n1`, -8.33% (inactive).

In the case of `Cc1ccc(C2C(C#N)C(C#N)N3CCCN23)cc1` (stereo not drawn), the Potency is 22.4 µM (active). Regarding `O=C(Nc1c(C(=O)N2CCCCC2)cnn1-c1ccccc1)c1ccco1`, the Potency was 17.8 µM (active).

In the case of `CC(C)(O)CCC(O)[C@@](C)(O)C1CC[C@]2(O)C3=CC(=O)C4CC(O)C(O)C[C@]4(C)C3CC[C@]12C` (stereo partly drawn), the Potency result was “inactive”. Regarding `COc1cccc(Nc2ncc3ncc(=O)n(C4CC4)c3n2)c1`, the “activity change, negative = inhibition” value is -6.14% (inactive). Regarding `COc1cc2c(cc1OC)CC(=O)N(CCCN(C)C[C@H]1Cc3cc(OC)c(OC)cc31)CC2`, the “activity change, negative = inhibition” value is -3.71% (inactive).

For `COc1ccccc1N1CCN(C[C@@H]2CN3C(=O)N(C)c4ccccc4C3=N2)CC1`, the “activity change, negative = inhibition” value is -10.7% (inactive). Consider `CC1(C)O[C@@H]2C[C@@H]3[C@H]4C[C@@H](F)C5=CC(=O)C=C[C@]5(C)[C@@]4(F)[C@@H](O)C[C@]3(C)[C@]2(C(=O)CO)O1`, for which the “activity change, negative = inhibition” value is -11.6% (inactive). As for `CCN(Cc1ccncc1)C(=O)[C@@H](CO)c1ccccc1`, the “activity change, negative = inhibition” value was 7.28% [at 21.4 µM] (inactive). For `Cc1c(C(=O)OC(C)C)sc(NC(=O)c2cccnc2)c1C#N`, the Potency is 3.16 µM (active). In the case of `COc1ccc(NC(=O)N2CC3(CCN(C(C)=O)CC3)C2)cc1`, the “activity change, negative = inhibition” value is -3.46% (inactive). Turning to `COc1cccc(Cn2c(=O)c(-c3cc(F)cc(F)c3)nc3cnc(OC)nc32)c1`, the “activity change, negative = inhibition” value is -18.4% (inactive). Still for that read-out and setting: the result for `Cc1ccc(C)c(NC(=O)COC(=O)Cn2c(C)csc2=O)c1` reads -26.1% (inactive); that for `Cc1cc2nn(-c3ccc(Cl)cc3)nc2cc1NC(=O)C(C)C`, 0.272% (inactive); that for `C[C@@H]1C[C@H]2[C@@H]3C[C@H](F)C4=CC(=O)C=C[C@@]4(C)[C@]3(F)[C@H](O)C[C@]2(C)[C@@]1(O)C(=O)CO`, 5.37% [at 21.4 µM] (inactive). On the same count and under the same terms, in the case of `c1ccc2c(Nc3ccncc3)nc(-c3ccoc3)nc2c1` it was -26.1% (inactive). Take `O=c1cc(-c2ccccc2)n2c(SCc3ccccc3)nnc2[nH]1`: the “activity change, negative = inhibition” value was -22.5% (inactive). With `O=c1ccn([C@@H]2O[C@H](COP(=O)(O)OP(=O)(O)OP(=O)(O)O)[C@@H](O)[C@H]2O)c(=O)[nH]1`, the “activity change, negative = inhibition” value is 2.08% (inactive). Regarding `CC(=O)CC(c1ccccc1)C1C(=O)Oc2ccccc2C1=O` (stereo not drawn), the “activity change, negative = inhibition” value was -14.4% (inactive). For `Oc1c(Cl)cc(Cl)c(Cl)c1Cc1c(O)c(Cl)cc(Cl)c1Cl`, the Potency was 12.6 µM (active).

As to `COc1ccc(N2CCN(S(=O)(=O)c3ccc(-c4coc(C)n4)cc3)CC2)cc1`, the Potency result was “inactive”. Turning to `CCCCC/C=C\C/C=C\CCCCCCCCCC(=O)O`, the “activity change, negative = inhibition” value was -12.3% (inactive). For the compound `O=C(c1csnn1)N1CCC2(CC1)CN(c1ncccn1)C2`, the “activity change, negative = inhibition” value is -3.32% (inactive). The same measure, in the same setting: in the case of `COCC(=O)N1CCC2(CCCN(c3ccccc3)C2)CC1` it was 3.62% (inactive).

As to `C=C1/C(=C\C=C2\CCCC3(C)C2CCC3C(C)/C=C/C(O)C2CC2)CC(O)CC1O` (stereo not drawn), the “activity change, negative = inhibition” value was -17% (inactive). Same read-out and setting: in the case of `COC(=O)N1CCC[C@@]2(CCN(C(=O)NC(C)C)C2)C1` it was -1.27% (inactive); in that of `Cc1cc2oc(=O)cc(-c3ccccc3)c2c(C)c1/C=C/c1ccc(F)cc1`, 7.85% [at 88.6 µM] (inactive). Turning to `CCOC(=O)c1sc(NC(=O)CSc2nc(C)cc(C(F)(F)F)n2)c(C#N)c1C`, the “activity change, negative = inhibition” value is 0% (inactive).

With `CNc1ncnc2ccc(-c3cccc(NS(C)(=O)=O)c3)cc12`, the “activity change, negative = inhibition” value is -6.27% (inactive). `CC1C(O)CC2C(C(=O)O)=CO[C@@H](O[C@H]3OC(CO)C(O)C(O)C3O)C21` (stereo partly drawn): the “activity change, negative = inhibition” value was 2.16% (inactive). As for `CC1C(=O)Nc2ccc(S(=O)(=O)N3CCN(c4ccccc4F)CC3)cc2NC1=O` (stereo not drawn), the Potency was 39.8 µM (active).

As to `CC[C@H](C)[C@H](NC(=O)[C@H](CCCNC(=N)N)NC(=O)[C@H](CCCNC(=N)N)NC(=O)[C@H](CC(C)C)NC(=O)[C@H](Cc1ccccc1)NC(=O)CNC(=O)CNC(=O)[C@@H](N)Cc1ccc(O)cc1)C(=O)N[C@@H](CCCNC(=N)N)C(=O)N1CCC[C@H]1C(=O)N[C@@H](CCCCN)C(=O)N[C@@H](CC(C)C)C(=O)N[C@@H](CCCCN)C(=O)N[C@@H](Cc1c[nH]c2ccccc12)C(=O)N[C@@H](CC(=O)O)C(=O)N[C@@H](CC(N)=O)C(=O)N[C@@H](CCC(N)=O)C(=O)O`, the “activity change, negative = inhibition” value is 21.9% (inactive). Take `O=c1cc(-c2ccc(O)cc2)oc2c([C@@H]3O[C@H](CO)[C@@H](O)[C@H](O)[C@H]3O)c(O)cc(O)c12`: the “activity change, negative = inhibition” value is -14.1% (inactive). Consider `CC1=C/C(=N\OS(=O)(=O)c2ccccc2)C=CC1=O`, for which the Potency is 14.1 µM (active). Regarding `COc1ccc(CC(N)C(=O)NC2C(O)[C@H](n3cnc4c(N(C)C)ncnc43)O[C@@H]2CO)cc1` (stereo partly drawn), the “activity change, negative = inhibition” value is 4.59% (inactive). Turning to `COc1ccccc1CNC(=O)c1ccc(N(C)S(=O)(=O)c2ccc(C)cc2)cc1`, the “activity change, negative = inhibition” value was -9.17% (inactive). Still for that read-out and setting: the result for `CC(C)NC(=O)N1CC[C@@]2(CCCN(C(=O)c3ccco3)C2)C1` reads -4.07% (inactive); that for `Cc1nc2cnc(N3CCN(C)CC3)nc2n(CCC#N)c1=O`, -21% (inactive). Still for that read-out and setting: in the case of `CN(Cc1ccco1)c1ncncc1-c1ccoc1` it was -17% (inactive). Still for that read-out and setting: the result for `COc1cccc(-c2cc(NCCc3c[nH]c4ccc(OC)cc34)ncn2)c1` reads -21.1% (inactive).
